# Laboratory results: the supplement of paper PMC8728848
# About 410 targets per protein were measured; listed, in parts, are those with the strongest signals and a random draw of the rest.
# Columns and labels:
# Assay in all cases: glycan array binding signal (z-score within array); higher = stronger binding
# Details in all cases: glycan notation: IUPAC condensed, linker removed
# [1] = biological target: GalNAc(b1-4)GlcNAc(b1-3)GalNAc(b1-4)GlcNAc
# How it was run: (§1)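 The Consortium for Functional Glycomics database supplied 3228 glycan arrays, of which those lacking an available protein sequence were dropped. The binding signal, a within-array Z-score, was averaged across arrays of the same protein sequence and across linkers. Negative scores can be read as non-binding.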
# GalNAc4S6S(b1-4)GlcNAc = biological target: GalNAc4S6S(b1-4)GlcNAc
# How it was run: as §1
# [2] = biological target: Glc(a1-4)Glc(a1-4)Glc(a1-4)Glc
# How it was run: as §1
# [3] = biological target: Glc(a1-6)Glc(a1-6)Glc(a1-6)Glc
# How it was run: as §1
# Glc(b1-6)Glc = biological target: Glc(b1-6)Glc
# How it was run: as §1
# [4] = biological target: GlcNAc(a1-4)Gal(b1-4)GalNAc
# How it was run: as §1
# [5] = biological target: GlcNAc(a1-4)Gal(b1-4)GlcNAc
# How it was run: as §1
# [6] = biological target: GlcNAc(a1-4)Gal(b1-4)GlcNAc(b1-3)Gal(b1-4)GlcNAc
# How it was run: as §1
# [7] = biological target: GlcNAc(b1-2)[GlcNAc(b1-4)]Man(a1-3)[GlcNAc(b1-4)][GlcNAc(b1-2)[GlcNAc(b1-6)]Man(a1-6)]Man(b1-4)GlcNAc(b1-4)[Fuc(a1-6)]GlcNAc
# How it was run: as §1
# GlcNAc(b1-3)Fuc = biological target: GlcNAc(b1-3)Fuc
# How it was run: as §1
# GlcNAc(b1-3)Gal(b1-4)Glc = biological target: GlcNAc(b1-3)Gal(b1-4)Glc
# How it was run: as §1
# [8] = biological target: GlcNAc(b1-3)Gal(b1-4)GlcNAc(b1-3)Gal(b1-4)GlcNAc(b1-2)Man(a1-3)[GlcNAc(b1-3)Gal(b1-4)GlcNAc(b1-3)Gal(b1-4)GlcNAc(b1-2)Man(a1-6)]Man(b1-4)GlcNAc(b1-4)GlcNAc
# How it was run: as §1
# [9] = biological target: GlcNAc(b1-3)Gal(b1-4)GlcNAc(b1-3)Gal(b1-4)GlcNAc(b1-3)Gal(b1-4)GlcNAc(b1-3)Gal(b1-4)GlcNAc(b1-2)Man(a1-3)[GlcNAc(b1-3)Gal(b1-4)GlcNAc(b1-3)Gal(b1-4)GlcNAc(b1-3)Gal(b1-4)GlcNAc(b1-3)Gal(b1-4)GlcNAc(b1-2)Man(a1-6)]Man(b1-4)GlcNAc(b1-4)[Fuc(a1-6)]GlcNAc
# How it was run: as §1
# [10] = biological target: GlcNAc(b1-3)Gal(b1-4)GlcNAc(b1-3)Gal(b1-4)GlcNAc(b1-3)Gal(b1-4)GlcNAc(b1-3)Gal(b1-4)GlcNAc(b1-2)[GlcNAc(b1-3)Gal(b1-4)GlcNAc(b1-3)Gal(b1-4)GlcNAc(b1-3)Gal(b1-4)GlcNAc(b1-3)Gal(b1-4)GlcNAc(b1-6)]Man(a1-6)[GlcNAc(b1-3)Gal(b1-4)GlcNAc(b1-3)Gal(b1-4)GlcNAc(b1-3)Gal(b1-4)GlcNAc(b1-3)Gal(b1-4)GlcNAc(b1-2)Man(a1-3)]Man(b1-4)GlcNAc(b1-4)[Fuc(a1-6)]GlcNAc
# How it was run: as §1
# [11] = biological target: GlcNAc(b1-3)Gal(b1-4)GlcNAc(b1-3)[GlcNAc(b1-3)Gal(b1-4)GlcNAc(b1-3)]GalNAc
# How it was run: as §1
# Kdn(a2-3)Gal(b1-4)GlcNAc = biological target: Kdn(a2-3)Gal(b1-4)GlcNAc
# How it was run: as §1
# [12] = biological target: Man(a1-2)Man(a1-2)Man(a1-3)Man
# How it was run: as §1
# [13] = biological target: Neu5Ac(a2-3)Gal(b1-3)GlcNAc(b1-3)Gal(b1-4)GlcNAc
# How it was run: as §1
# [14] = biological target: Neu5Ac(a2-3)Gal(b1-3)GlcNAc(b1-3)GalNAc
# How it was run: as §1
# [15] = biological target: Neu5Ac(a2-6)Gal(b1-4)GlcNAc(b1-2)Man
# How it was run: as §1
# [16] = biological target: Neu5Ac(a2-6)Gal(b1-4)GlcNAc(b1-3)Gal(b1-4)GlcNAc
# How it was run: as §1
# [17] = biological target: Neu5Ac(a2-8)Neu5Ac(a2-3)[Gal(b1-3)GalNAc(b1-4)]Gal(b1-4)Glc
# How it was run: as §1
# [18] = biological target: Neu5Gc(b2-6)Gal(b1-4)GlcNAc
# How it was run: as §1
binder,measurement,setting,value
"Pa IMPa (Pseudomonas aeruginosa), Q9I5W4 (protein) MSLSTTAFPSLQGENMSRSPIPRHRALLAGFCLAGALSAQAATQEEILDAALVSGDSSQLTDSHLVALRLQQQVERIRQTRTQLLDGLYQNLSQAYDPGAASMWVLPANPDNTLPFLIGDKGRVLASLSLEAGGRGLAYGTNVLTQLSGTNAAHAPLLKRAVQWLVNGDPGAATAKDFKVSVVGVDKTAALNGLKSAGLQPADAACNALTDASCASTSKLLVLGNGASAASLSATVRARLQAGLPILFVHTNGWNQSSTGQQILAGLGLQEGPYGGNYWDKDRVPSSRTRTRSVELGGAYGQDPALVQQIVDGSWRTDYDWSKCTSYVGRTTCDDVPGLSDFSKRVDVLKGALDAYNQKAQNLFALPGTTSLRLWLLWADAVRQNIRYPMDKAADTARFQETFVADAIVGYVREAGAAQKELGSYAGQRQQSMPVSGSEETLTLTLPSAQGFTAIGRMAAPGKRLSIRIEDAGQASLAVGLNTQRIGSTRLWNTRQYDRPRFLKSPDIKLQANQSVALVSPYGGLLQLVYSGATPGQTVTVKVTGAASQPFLDIQPGEDSSQAIADFIQALDADKADWLEIRSGSVEVHAKVEKVRGSIDKDYGGDVQRFIRELNEVFIDDAYTLAGFAIPNQAKTPAIQQECAARGWDCDSETLHKLPGTQHINVDQYAQCGGGCSGNPYDQTWGLNPRGWGESHELGHNLQVNRLKVYGGRSGEISNQIFPLHKDWRVLREFGQNLDDTRVNYRNAYNLIVAGRAEADPLAGVYKRLWEDPGTYALNGERMAFYTQWVHYWADLKNDPLQGWDIWTLLYLHQRQVDKSDWDANKAALGYGTYAQRPGNSGDASSTDGNDNLLLGLSWLTQRDQRPTFALWGIRTSAAAQAQVAAYGFAEQPAFFYANNRTNEYSTVKLLDMSQGSPAWPFP",glycan array binding signal (z-score),[1],-0.197
same,glycan array binding signal (z-score),GalNAc4S6S(b1-4)GlcNAc,1.48
same,glycan array binding signal (z-score),[2],0.634
same,glycan array binding signal (z-score),[3],0.853
same,glycan array binding signal (z-score),Glc(b1-6)Glc,-0.442
same,glycan array binding signal (z-score),[4],0.088
same,glycan array binding signal (z-score),[5],3.49
same,glycan array binding signal (z-score),[6],-0.321
same,glycan array binding signal (z-score),[7],1.41
same,glycan array binding signal (z-score),GlcNAc(b1-3)Fuc,1.37
same,glycan array binding signal (z-score),GlcNAc(b1-3)Gal(b1-4)Glc,-0.08
same,glycan array binding signal (z-score),[8],-0.305
same,glycan array binding signal (z-score),[9],7.78
same,glycan array binding signal (z-score),[10],0.125
same,glycan array binding signal (z-score),[11],17.5
same,glycan array binding signal (z-score),Kdn(a2-3)Gal(b1-4)GlcNAc,-0.467
same,glycan array binding signal (z-score),[12],-0.474
same,glycan array binding signal (z-score),[13],0.474
same,glycan array binding signal (z-score),[14],0.273
same,glycan array binding signal (z-score),[15],-0.409
same,glycan array binding signal (z-score),[16],-0.371
same,glycan array binding signal (z-score),[17],-0.007
same,glycan array binding signal (z-score),[18],-0.305
